Only some compounds are listed: those with a hit (about 1.9% of all), similar ones and a draw of the others.
Menin MLL FP FL: inhibitors of human menin-MLL interaction, wild-type MLL peptide; 290,000 tested, under 10 active; Fluorescence polarization, fluorescein-MLL peptide displacement from menin; FP activity change, % at 61.4 µM; active = well fitted curve in the direction sought with a large enough effect in the polarisation, not every such curve was filed as active; inconclusive = small, poorly fitted or top-dose-only effect, or effect the other way, or a change in a side signal; inactive = no such curve, though single readings can be large or run the other way; the % refers to the polarisation; also: % of control where 0% means no effect
ClpP mod: qHTS Assay for Activators of ClpP; ATP-dependent Clp protease proteolytic subunit (Bacillus subtilis (strain 168)), P80244; purified B. subtilis ClpP, FRET peptide cleavage, 20 min; Potency, µM (highest dose often 57.5 µM), for inactives: at the highest dose activity change, negative = active; 340,000 tested, 1.9% active; active = well fitted falling curve with a large enough effect; inconclusive = small, poorly fitted or top-dose-only effect; inactive = no such curve, though single readings can be large or run the other way; also: potency is read from the fitted curve at half-maximal effect; the source files actives as falling curves though it sought activators and does not explain the sign; nearly all actives have a fitted effect of over 65% in size
Target sequence (P80244 whole entry, looked up): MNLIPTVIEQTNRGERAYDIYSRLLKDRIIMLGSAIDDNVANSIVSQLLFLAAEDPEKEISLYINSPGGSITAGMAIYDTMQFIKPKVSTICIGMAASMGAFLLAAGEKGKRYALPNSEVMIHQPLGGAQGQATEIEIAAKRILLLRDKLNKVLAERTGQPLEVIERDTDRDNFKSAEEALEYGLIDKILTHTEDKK
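FRET quenching reversal measured ClpP activation: 10 microg/mL B. subtilis ClpP at pH 8 with the FRET-FV decapeptide, read at 430 nm after 320 nm excitation. The 20-min minus 0-min signal was scaled between DMSO/no-enzyme wells and ADEP (5.8 microM final).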
PINK1 expr mod: PINK1 expression modulation | PINK1 immunofluorescence, high-content cytometry, 24 h | Potency, µM (series often up to 76.6 µM), inactives show top-dose activation (PINK1 increase), usual class: activators | 410,000 tested, 0.2% active | AID 624263; active = well fitted activation curve with a large enough effect; inconclusive = small, poorly fitted or top-dose-only effect; cell line not stated here; also: potency is read from the fitted curve at half-maximal effect; % of control where 0% means no effect; nearly all actives have a fitted effect of over 65% in size
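Measures PINK1 amount and localization on or inside mitochondria by immunofluorescence. Stable cells get compounds at 5 concentrations for 24 hours before fixation and staining; CCCP controls included.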
MLL CXXC-DNA inh: MLL CXXC-DNA interaction inhibition; MLL-CXXC / FITC-HOXA9 DNA fluorescence polarization; Potency, µM (top dose mostly 115 µM), without a hit: at the top dose activity change, negative = inhibition, usual class: inhibitors; 290,000 tested, 0.037% active; active = well fitted inhibition curve with a large enough effect in the polarisation, with a control signal flat, not every such curve was filed as active; inconclusive = small, poorly fitted or top-dose-only effect, or effect the other way, or a change in a side signal; inactive = no such curve, though single readings can be large or run the other way; the % refers to the polarisation; also: potency is read from the fitted curve at half-maximal effect
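Steps: dispense CXXC domain solution (7 uM) → pin compounds or unlabeled HOX-A9 DNA control → 5 min ambient → add FLSN-HOX-A9 solution (50 nM) → spin → 30 min ambient → fluorescence polarization. Tris pH 7.5/NaCl/DTT/BSA buffer.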
Epigenetic derep: epigenetic control regulation, reporter derepression | AID 1865 | Potency, µM (top dose mostly 53.9 µM), inactives show top-dose GFP activation, hits mostly activators | 280,000 tested, 0.2% active | murine LDR cells, GFP reporter derepression, 30 h; active = well fitted activation curve with a large enough effect; inconclusive = small, poorly fitted or top-dose-only effect; also: potency is read from the fitted curve at half-maximal effect; % of control where 0% means no effect; nearly all actives have a fitted effect of over 60% in size
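Murine LDR cells carrying a silenced, genomically integrated CMV-driven GFP reporter were exposed to compound for 30 hours at 37 C. After PBS washes, GFP-positive cells (20–120 um objects) were counted by laser-scanning microplate cytometry.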
Menin MLL FP TR: menin-MLL binding inhibition, Texas Red mutant peptide | O00255 | Menin + Texas Red MLL mutant peptide, fluorescence polarization | Potency, µM (series often up to 61.6 µM), inactives show at the top dose FP activity change, negative = inhibition, actives largely listed as inhibitors | 270,000 tested, 0.23% active | AID 1768; active = well fitted inhibition curve with a large enough effect in the polarisation, with a control signal flat, not every such curve was filed as active; inconclusive = small, poorly fitted or top-dose-only effect, or effect the other way, or a change in a side signal; inactive = no such curve, though single readings can be large or run the other way; the % refers to the polarisation; also: potency is read from the fitted curve at half-maximal effect; % of control where 0% means no effect
Target sequence (O00255 whole entry, looked up): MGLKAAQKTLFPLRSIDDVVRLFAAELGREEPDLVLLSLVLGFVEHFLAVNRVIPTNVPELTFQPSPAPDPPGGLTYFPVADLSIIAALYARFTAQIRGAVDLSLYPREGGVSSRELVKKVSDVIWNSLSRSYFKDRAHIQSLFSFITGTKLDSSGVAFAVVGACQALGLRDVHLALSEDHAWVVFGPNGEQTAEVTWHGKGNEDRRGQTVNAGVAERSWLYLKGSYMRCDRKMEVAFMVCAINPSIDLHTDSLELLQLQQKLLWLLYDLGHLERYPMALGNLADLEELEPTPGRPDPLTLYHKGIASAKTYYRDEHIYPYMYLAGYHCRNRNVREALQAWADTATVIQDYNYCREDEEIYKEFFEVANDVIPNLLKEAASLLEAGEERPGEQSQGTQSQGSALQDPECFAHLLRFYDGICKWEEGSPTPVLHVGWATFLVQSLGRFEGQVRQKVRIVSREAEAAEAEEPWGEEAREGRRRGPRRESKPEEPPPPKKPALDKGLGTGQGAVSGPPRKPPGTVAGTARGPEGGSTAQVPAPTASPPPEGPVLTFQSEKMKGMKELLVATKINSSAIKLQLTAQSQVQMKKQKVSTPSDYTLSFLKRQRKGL
* marks the source's active call; other numbers are inactive results; ? = inconclusive; · = not tested or not shown; ! = a repeat was not active; [ ] = dose if it differs, or a comment.

SMILES	Menin MLL FP FL	ClpP mod	PINK1 expr mod	MLL CXXC-DNA inh	Epigenetic derep	Menin MLL FP TR
COc1ccc(-c2c3c(=O)n(C)c(=O)n(C)c3cn2-c2ccc(O)cc2)cc1	5.0	·	-0.6%	-2.0%	-2.8%	·
COCCn1cc(C(=O)N2CCC(C)CC2)c2c3ccccc3n(C)c2c1=O	1.3	15.8µM*	4.7%[38.3 µM]	1.6%	1.3%	?
COc1ccc(-c2nnc(-c3ccc(N(C)C)cc3)o2)cc1	0.7	?	?	4.2%	-0.7%	24.4%
COc1ccc2oc(-c3ccc(C)c(NC(=O)CSc4ccc(Cl)cc4)c3)nc2c1	-1.8	11.2µM*!	0.8%	6.5%	-0.2%	41.4%
Cc1ccc(CNc2nc(C)c(-c3ccn(CCN4CCOCC4)n3)s2)o1	·	·	-0.8%	·	·	·
COc1ccc(NC(=O)c2ccc(OC(F)F)cc2)cc1Cl	7.9	25.1µM*	0.4%	17.6%	0.3%	20.5%
CN1CCc2c1nc1ccccc1c2NC(=O)CN1CCCC1	2.6	·	2.1%	-6.9%	·	-6.4%
Cc1cnc(-n2ncc(C(=O)NCc3ccncc3)c2-c2cccs2)nc1-c1ccc(F)cc1	·	·	0.2%	·	·	·
CCCCCCCC1=NN(c2ccc(S(=O)(=O)O)cc2)C(=O)C1N=O (configuration not stated)	·	-0.9%	5.7%	·	·	·
COc1ccnc(CSC(N)=Nc2ccccc2OC)c1	-0.4	-3.9%	-1.5%	4.5%	3.55µM*	4.2%
COc1cccc2c1Oc1ncccc1N(c1ccc(C(=O)NCc3ccccc3Cl)s1)C2	·	14.1µM*	-2.1%	·	-5.0%	·
O=C(c1coc(=O)c(Br)c1)N1CCC(C(O)(c2ccccc2)c2ccccc2)CC1	3.7	?	-0.6%	-3.5%	?	·
CCOC(=O)COc1c(OC)cc(Cl)cc1C1Nc2ccccc2C(=O)N1c1ccccc1 (configuration not stated)	0.4	28.2µM*	1.9%[38.3 µM]	2.4%	1.0%	-12.0%
COCCn1c(=O)[nH]c2cc(C(=O)OC)ccc2c1=O	3.8	28.2µM*	1.4%	?	-1.0%	17.7%
CCN(CC)c1ccc2cc(-c3nnc(-c4ccncc4)o3)c(=O)oc2c1	?	?	?	?	0.562µM*	-23.6%
COc1cccc(CNC(=O)c2ccccc2N)c1	3.7	5.62µM*	0.6%	1.6%	2.0%	-28.0%
Cc1ccc(-n2nnnc2SCc2nc3sc(C)c(C)c3c(=O)[nH]2)cc1	11.6	3.55µM*	?	29.8%	?	-16.6%
COC(=O)c1cc(OC)c(OC)cc1NC(=O)Nc1ccc(OC)cc1	0.5	25.1µM*	1.1%	10.4%	1.7%	-2.7%
O=C(c1ccc2c(c1)OCO2)N(Cc1cc2ccc(F)cc2nc1N1CCC(O)CC1)CC1CCCO1 (configuration not stated)	·	·	0.2%	·	·	·
COc1cc2cc(CN(C(=O)NC3CCCCC3)C3CCCC3)c(=O)[nH]c2cc1OC	1.9	25.1µM*	-2.0%	-7.1%	1.1%	-15.3%
CC1(C)CC(C(=O)N2CCOc3ccc(CN4CCN(Cc5ccccn5)CC4)cc3C2)CCO1 (configuration not stated)	·	·	-0.4%	·	·	·
C=CCn1c(SCC(=O)NC(=O)NCCC)nnc1C1CCCCC1	-0.1	3.16µM*	-0.1%	-7.1%	1.1%	-9.7%
O=C(c1ccccc1)N(Cc1nc2ccccc2c(=O)[nH]1)C1CCCC1	47.5	·	1.8%	-1.9%	-5.6%	?
CCOc1ccc(CC(=O)N/N=C/c2cccnc2)cc1	-2.7	15.8µM*	-0.5%	-1.2%	-1.3%	·
COC(=O)[C@H](COC(C)(C)C)NC(=O)O[C@@H]1Cc2cc(OC)ccc2O[C@H]1c1cccc(OC)c1	0.2	·	·	·	-1.1%	-10.1%
SMILES	Menin MLL FP FL	ClpP mod	PINK1 expr mod	MLL CXXC-DNA inh	Epigenetic derep	Menin MLL FP TR
Cc1noc2ncnc(Oc3ccccc3)c12	4.3	25.1µM*	-0.9%	8.2%	0.0%	?
CC(C)C1Cc2[nH]c(=O)c(C(=O)O)cc2CO1 (configuration not stated)	0.6	35.5µM*	5.7%[38.3 µM]	-1.0%	-1.7%	3.9%
N#Cc1sc2nc(-c3cccs3)cc(-c3ccc(Cl)cc3)c2c1N	?	-6.1%	29.1%[38.3 µM]	-9.7%	14.1µM*	25.1µM*
Cc1ccc(C(=O)N2CCCC(N(C)Cc3ccccc3)C2)s1 (configuration not stated)	·	22.4µM*	-2.0%	14.7%	·	·
COc1ccc(CCn2c(N)c(C#N)c3nc4ccccc4nc32)cc1OC	2.7	?	0.6%	31.6%	3.2%	-16.6%
COc1ccc2[nH]c(=O)c(CN(C(=O)c3ccco3)C(C)C)cc2c1	1.3	·	0.8%	-7.3%	-1.1%	-14.2%
Cc1nc2c(C#N)c(-c3ccc(Cl)cc3)ccn2n1	-3.0	-21.5%	0.3%	-1.4%	1.1%	14.5%
Cc1cccc(NC(=O)CSc2cccc3cccnc23)c1	-2.3	4.7%	3.3%	0.3%	·	3.4%
N#Cc1c(C(F)(F)F)cc(-c2ccco2)nc1SCc1ccncc1	?	25.1µM*	1.9%	-2.6%	13.3%	19.2%
COc1ccc(N2CCN(C(=O)c3ccc4c(c3)N(Cc3ccc(F)cc3)C(=O)c3ccccc3S4=O)CC2)cc1 (configuration not stated)	·	1.0%	0.1%	·	-1.1%	·
CC(=O)/C(=C/Nc1ccc(Oc2ccccc2)cc1)c1ccccc1	0.2	7.94µM*	7.0%	1.3%	-3.4%	-9.2%
COc1ccc(-c2nc(C#N)c(N3CCOCC3)o2)cc1OC	5.7	48.5%	-2.4%	1.2%	-1.0%	-12.7%
CCn1c(=O)c2ccccc2n(Cc2cccc(C)c2)c1=O	0.9	-2.7%	0.3%	-7.5%	·	5.7%
Cc1ncc2c(c1CNC(=O)/C=C/c1cccs1)CCN(C(=O)c1c(C)noc1C)C2	·	·	0.2%	·	·	·
CCCCc1cc(=O)oc2cc(OCC(=O)N(CC)CC)ccc12	-3.8	28.2µM*	24.3%[38.3 µM]	18.5%	0.7%	1.9%
Cc1ccc2[nH]c3c(=O)n(CCc4cnc[nH]4)cnc3c2c1	-4.1	15.8µM*	1.8%	9.7%	0.7%	-16.3%
COc1ccc(CN(Cc2cc3cc(OC)c(OC)cc3[nH]c2=O)C(=O)NC2CCCCC2)cc1	3.1	-28.5%	20.0%	7.5%	0.1%	-14.9%
O=C(Nc1cccc(O)c1)c1ccc([N+](=O)[O-])cc1Cl	-1.2	-1.2%	-0.2%	-0.2%	-0.1%	14.2%

Compound activity from PubChem BioAssay.
